# According to PubChem BioAssay (NCI):
# About 83,000 compounds went through this panel and 20% of them were active in at least one assay; those are over-represented in the sample as a whole.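 Percent growth is the endpoint: 0 to 100 indicates growth inhibition (40 means 60% inhibition), 0 means no net growth, and negative values indicate cell death.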 Unmarked numbers belong to inactive results. Active and inactive are the calls of the source. The calls were made as follows: active = growth percent below 10; inactive = the rest.
# Key:
# Assay in all cases: NCI-60 one-dose screen, 48 h (100 = growth as untreated, 0 = no growth, -100 = all killed)
# Settings in all cases: 10 µM unless noted
# [1] = system: HCT-15 colon
# [2] = system: HT29 colon
# [3] = system: SNB-75 CNS
# [4] = system: SNB-19 CNS
# [5] = system: U251 CNS
# [6] = system: PC-3 prostate
# [7] = system: SK-MEL-5 melanoma
# [8] = system: UACC-62 melanoma
# [9] = system: LOX IMVI melanoma
# [10] = system: SK-MEL-28 melanoma
Compound,growth [1],growth [2],growth [3],growth [4],growth [5],growth [6],growth [7],growth [8],growth [9],growth [10]
NC1=CC(=O)C(=O)c2ccccc21,92.1%,106%,113%,93.2%,88%,91.1%,77.5%,39.4%,7.65% (active),75.2%
COc1ccc(-c2c3c(nc4n[nH]c(-c5ccc(Cl)cc5)c24)-c2ccccc2C(=O)C3=O)cc1,21.6%,-11.8% (active),54.3%,44.3%,-40.2% (active),7.97% (active),5.41% (active),-33.7% (active),-50.9% (active),30.4%
Oc1c(Cl)cc(Cl)cc1CNc1nccnn1,101%,105%,78.1%,95.8%,102%,94.8%,102%,93.9%,99.4%,106%
O=C1c2cc3c(cc2-c2c1c1cc(Cl)c(Cl)cc1c(=O)n2CCCn1ccnc1)OCO3,13%,-8.33% (active),9.95% (active),13.4%,-9.41% (active),25.3%,-9.98% (active),-38.1% (active),-53.6% (active),44.3%
COc1ccc(C(=O)/C=C/c2c(Cl)c3c(c(OC)c2Cl)OCC(=O)N3)cc1,20.1%,7.82% (active),37%,59.6%,17%,52.1%,21.2%,46.7%,-36.1% (active),48.2%
COc1cc2c(cc1O)CCc1cc(O)cc(OC)c1-2,90.7%,95.6%,91.9%,98%,91.3%,93.6%,98.5%,87.2%,93.5%,100%
COc1cc(OC)c(/C=C/S(=O)(=O)Cc2ccc(OC)c(N)n2)c(OC)c1,7.7% (active),-9.76% (active),40.5%,35.8%,8.02% (active),26.8%,-31.2% (active),42.3%,9.35% (active),53.7%
CC(C)[C@H]1COC(=O)N1[C@@H]1C(=O)N([C@@H](CCC(=O)N2CCN(C3CCCC3)CC2)C(=O)N[C@@H]2CCCc3ccccc32)[C@@H]1/C=C/c1cccc(Br)c1,20.9%,-15.3% (active),50%,44.7%,27.5%,29.7%,-82.2% (active),47.3%,-32% (active),32.2%
NC(=S)N/N=C/c1cc(-c2cccc(N)c2)ccn1,23.8%,34.8%,35.1%,42.9%,16.1%,58.8%,8.97% (active),-2.21% (active),15.6%,52.1%
CC/C(Cc1ccccc1)=C(/c1ccc(O)cc1)c1ccc(OCCN2CCCC2)cc1,-56.2% (active),-57% (active),-22.6% (active),0.126% (active),-89.1% (active),-32.2% (active),-100% (active),-77.7% (active),-100% (active),-84.5% (active)
COc1ccc(-c2csc(NC(=O)CN3CCN(c4cc5c(cc4F)c(=O)c(C(=O)O)cn5C4CC4)CC3)n2)cc1,14.6%,4.05% (active),11.7%,16.4%,7.92% (active),11.2%,-24.6% (active),12.1%,-80% (active),39.4%
O=C1CC(c2nc3ccccc3s2)CN1C1CCCCC1 (stereo not given),99.7%,95.4%,83.7%,105%,94.5%,90.1%,96.3%,93.9%,93%,101%
COc1ccc2nc3cc(Cl)ccc3c(N3CCN(c4ccnc(N5CCN(C)CC5)n4)CC3)c2c1,-23.2% (active),-69.4% (active),90.6%,94.5%,46.1%,63.4%,84.7%,94.1%,-62.5% (active),28.7%
